Drawing on PubChem BioAssay AID1259245 (Vanderbilt High Throughput Screening Facility, 2017), this text covers compound max-min signal, glutamate response, % of max and glutamate slope, % of max for 36 molecules.

Hit rate of the full screen: of about 40,000 compounds, about 1,400 (3.5%) were called active.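 The calls were made as follows: active = any of four per-well response measures lying three or more SD from its plate-wide compound average, in either direction; inactive = the rest, inconclusive results apart.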 Shown is part of a subset that was picked to be rich in actives.

Sequence of Voltage-dependent calcium channel gamma-2 subunit (Mus musculus) + Glutamate receptor 2 (Rattus norvegicus) (O88602 whole entry, looked up): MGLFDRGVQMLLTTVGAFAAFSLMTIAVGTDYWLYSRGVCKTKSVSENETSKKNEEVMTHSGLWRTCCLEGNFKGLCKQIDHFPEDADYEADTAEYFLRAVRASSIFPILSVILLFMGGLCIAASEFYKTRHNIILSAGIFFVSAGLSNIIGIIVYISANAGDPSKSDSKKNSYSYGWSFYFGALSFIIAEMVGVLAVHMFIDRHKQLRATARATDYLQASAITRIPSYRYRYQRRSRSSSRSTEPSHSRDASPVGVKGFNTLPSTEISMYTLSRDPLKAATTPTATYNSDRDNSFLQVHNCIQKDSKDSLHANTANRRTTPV
Sequence of Voltage-dependent calcium channel gamma-2 subunit (Mus musculus) + Glutamate receptor 2 (Rattus norvegicus) (P19491 whole entry, looked up): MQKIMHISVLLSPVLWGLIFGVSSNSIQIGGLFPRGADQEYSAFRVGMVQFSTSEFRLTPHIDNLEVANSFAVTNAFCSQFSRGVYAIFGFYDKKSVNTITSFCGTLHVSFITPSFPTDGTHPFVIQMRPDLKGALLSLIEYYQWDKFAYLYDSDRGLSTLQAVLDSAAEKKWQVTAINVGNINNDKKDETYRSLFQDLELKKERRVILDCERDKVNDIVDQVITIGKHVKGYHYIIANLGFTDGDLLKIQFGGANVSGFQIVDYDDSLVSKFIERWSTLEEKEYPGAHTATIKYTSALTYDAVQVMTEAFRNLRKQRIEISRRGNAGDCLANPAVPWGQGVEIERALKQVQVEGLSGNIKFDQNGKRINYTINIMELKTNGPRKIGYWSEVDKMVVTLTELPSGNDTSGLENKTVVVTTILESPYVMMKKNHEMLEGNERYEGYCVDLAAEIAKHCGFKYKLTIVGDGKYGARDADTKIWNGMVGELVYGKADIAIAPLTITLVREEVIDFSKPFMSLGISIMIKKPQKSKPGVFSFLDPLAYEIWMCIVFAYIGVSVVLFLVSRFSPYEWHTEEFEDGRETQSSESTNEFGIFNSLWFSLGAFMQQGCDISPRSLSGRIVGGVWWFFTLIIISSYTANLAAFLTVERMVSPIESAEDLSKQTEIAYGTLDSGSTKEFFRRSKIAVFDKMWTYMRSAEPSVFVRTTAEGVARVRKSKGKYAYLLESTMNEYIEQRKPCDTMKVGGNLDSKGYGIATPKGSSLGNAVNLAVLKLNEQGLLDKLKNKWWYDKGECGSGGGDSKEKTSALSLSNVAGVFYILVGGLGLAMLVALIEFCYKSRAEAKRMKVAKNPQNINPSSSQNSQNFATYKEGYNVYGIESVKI

The assay addresses Voltage-dependent calcium channel gamma-2 subunit (Mus musculus) + Glutamate receptor 2 (Rattus norvegicus) (UniProt O88602+P19491). Put plainly: modulators of GluA2-stargazin AMPA receptor complexes, primary screen, cell-based, membrane potential dye (AID 1259245). As to conditions: HEK293 GluA2+stargazin, membrane potential dye (FDSS), glutamate EC50, at 30 µM, hits were called plate by plate, in both directions; compound max-min signal: compound-alone response (agonism); glutamate slope, % of max: measured here: glutamate response slope, % max.
`COc1cccc(C(=O)Nc2nnc(-c3ccc(OC)c(OC)c3)o2)c1`: the compound max-min signal is 0.128; the glutamate response, % of max was 35.2% (inactive); the glutamate slope, % of max came out at 53.9%.
On the same counts, the results for `C=CCN1CC(c2nc3ccccc3n2Cc2cccc(Cl)c2)CC1=O` (stereo not drawn) are 0.132, 29.6% (active) and 36.6%.
As for `CCNC(=O)CSc1nc(-c2ccccc2)c(NC(=O)CC2CCCC2)s1`, the compound max-min signal amounted to 0.0584; the glutamate response, % of max was 31.3% (inactive); the glutamate slope, % of max amounted to 44.8%.
In the same order, the values of `CCCCc1ccc(-n2c(C)cn3c4c(=O)n(CC(=O)OC)c(=O)n(C)c4nc23)cc1` are 0.103, 55.1% (inactive) and 73.4%.
On the same counts, the results for `COc1ccc2nc(N(CCN3CCOCC3)C(=O)c3ccccc3S(C)(=O)=O)sc2c1` are 0.0288, 22.5% (inactive) and 42.4%.
In the same order, the values of `Cc1ccc2cc(CNc3ccccc3)c(=O)n(CC(=O)Nc3ccccc3C)c2c1` are 0.0993, 29.6% (inactive) and 44.3%.
For `COc1ccc(-n2nnc3c(N4CCN(C(=O)C(C)Oc5ccccc5)CC4)ncnc32)cc1` (stereo not drawn), the compound max-min signal came to 0.0918; the glutamate response, % of max was 83.4% (active); the glutamate slope, % of max stood at 124%.
For `COc1cc(NC(=O)CSC2=NC3(CCCC3)N=C2c2ccccc2)cc(OC)c1`, the compound max-min signal turned out to be 0.0812; the glutamate response, % of max was 57.8% (active); the glutamate slope, % of max was found to be 80.4%.
On the same counts, the results for `COc1cc2cc(CNc3ccc(C)cc3)c(=O)n(CC(=O)Nc3ccccc3F)c2cc1OC` are 0.116, 25.6% (inactive) and 49.4%.
On the same counts, the results for `CC(C)(C)n1ncc2c(=O)n(NC(=O)Cc3ccc([N+](=O)[O-])cc3)cnc21` are 0.0341, 22.1% (inactive) and 47.4%.
On the same counts, the results for `O=C(NCCCn1ccnc1)C(=O)Nc1c2c(nn1-c1ccc(Cl)cc1)CSC2` are 0.0348, 37.9% (inactive) and 64.4%.
With `NS(=O)(=O)c1ccc(CNC(=O)Cc2csc(Nc3cccc(Cl)c3)n2)cc1`, the compound max-min signal turned out to be 0.171; the glutamate response, % of max is 32.8% (inactive); the glutamate slope, % of max was 56.3%.
As for `COc1ccc(C(=O)NCCOc2ccc(-c3ccc(F)cc3)nn2)c(OC)c1`, the compound max-min signal is 0.0424; the glutamate response, % of max is 40.3% (inactive); the glutamate slope, % of max was determined as 60.6%.
On the same counts, the results for `CCSc1nnc(-c2ccc(C)cc2)n1-c1ccccc1` are 0.0317, 0.366% (inactive) and -1.02%.
In the case of `CCCCN1CC(c2nc3ccccc3n2Cc2cc(C)ccc2C)CC1=O` (stereo not drawn), the compound max-min signal was found to be 0.12; the glutamate response, % of max is 83.9% (active); the glutamate slope, % of max was 94.4%.
For the molecule `COc1ccc(C(=O)Cn2nc(-c3ccco3)c3sc(N4CCOCC4)nc3c2=O)cc1OC`, the compound max-min signal was 0.102; the glutamate response, % of max was 27.5% (inactive); the glutamate slope, % of max came out at 57%.
Turning to `CCOc1ccc(-c2ccc(N3CCN(C(=O)c4ccc5nsnc5c4)CC3)nn2)cc1`, the compound max-min signal is 0.0304; the glutamate response, % of max is 15.3% (inactive); the glutamate slope, % of max came out at 32.9%.
In the same order, the values of `CC(=O)N1CCN(c2ccnc3c2c(=O)n(CC(=O)NCc2ccco2)c(=O)n3C)CC1` are 0.103, 49.5% (inactive) and 74.3%.
As to `O=C(CSc1ccc(NC(=O)c2ccco2)nn1)Nc1ccc(OC(F)(F)F)cc1`, the compound max-min signal is 0.106; the glutamate response, % of max is 19.5% (inactive); the glutamate slope, % of max was 37.1%.
In the same order, the values of `CCN1CC(c2nc3ccccc3n2Cc2ccc(Cl)c(Cl)c2)CC1=O` (stereo not drawn) are 0.144, 41.2% (inactive) and 66.5%.
For the molecule `CC(=O)c1sc(NC(=O)C2CCCN(S(C)(=O)=O)C2)nc1-c1ccccc1` (stereo not drawn), the compound max-min signal stood at 0.126; the glutamate response, % of max was 21.7% (inactive); the glutamate slope, % of max was 40.2%.
In the same order, the values of `O=S(=O)(c1ccc(C2CCCCC2)cc1)N1CCC(Cc2ccccc2)CC1` are 0.0564, 25.6% (inactive) and 44.4%.
On the same counts, the results for `Cc1ccc(NC(=O)Cn2nc(-c3ccco3)c3sc(N4CCOCC4)nc3c2=O)c(C)c1` are 0.131, 34% (active) and 56.8%.
In the same order, the values of `CCC(C)c1ccccc1OCC(O)CN` (stereo not drawn) are 0.0631, 21.1% (inactive) and 39.8%.
Turning to `Cc1noc(C2CN(S(=O)(=O)c3ccc(Cl)cc3)C2)n1`, the compound max-min signal amounted to 0.142; the glutamate response, % of max is 44.3% (inactive); the glutamate slope, % of max was determined as 70.8%.
On the same counts, the results for `CCS(=O)(=O)N1CCCc2ccc(NS(=O)(=O)c3cc(Cl)ccc3OC)cc21` are 0.119, 44.4% (inactive) and 80.9%.
In the same order, the values of `O=c1oc(-c2ccncc2)nc2c(Cl)cccc12` are 0.253, 22.4% (active) and 51.7%.
Take `COc1ccc2sc(N(CC3CCCO3)C(=O)C3CCCC3)nc2c1` (stereo not drawn): the compound max-min signal was 0.117; the glutamate response, % of max is 20% (inactive); the glutamate slope, % of max turned out to be 33.1%.
For the molecule `COc1ccc(S(=O)(=O)NCC(c2ccc(C)cc2)N2CCN(C)CC2)cc1OC` (stereo not drawn), the compound max-min signal came to 0.0672; the glutamate response, % of max is 37.4% (inactive); the glutamate slope, % of max is 55.5%.
In the same order, the values of `O=[N+]([O-])c1cccc(CSc2nnc(-c3ccncc3)o2)c1` are 0.0611, 20.8% (inactive) and 47.1%.
`O=S(=O)(NC1(c2nc(-c3ccsc3)no2)CCCCC1)c1ccccc1`: the compound max-min signal was found to be 0.127; the glutamate response, % of max is 19.9% (active); the glutamate slope, % of max was found to be 36.2%.
On the same counts, the results for `CC1CCN(CC(O)COc2ccc(C(=O)c3ccccc3)cc2)CC1` (stereo not drawn) are 0.0506, 53.3% (inactive) and 82.1%.
On the same counts, the results for `O=C(NCCNc1ccc(Nc2ccncc2)nn1)c1cccc2ccccc12` are 0.274, 30.8% (inactive) and 57.7%.
On the same counts, the results for `CCS(=O)(=O)N1CCCc2cc(NS(=O)(=O)c3cc(C)c(OC)c(C)c3)ccc21` are 0.0675, 32.7% (active) and 46.4%.
With `CCN1CC(c2nc3ccccc3n2Cc2ccccc2F)CC1=O` (stereo not drawn), the compound max-min signal was 0.0186; the glutamate response, % of max is 31.3% (inactive); the glutamate slope, % of max came out at 50%.
In the same order, the values of `CC(C)C(=O)Nc1ccc(SCC(=O)c2ccccc2)nn1` are 0.113, 25.4% (inactive) and 42.3%.
